Laboratory results as given in PubChem BioAssay AID1159580 (chemical genetic matrix, 2015).
Among all 5,500 compounds or so, about 2,000 (36%) were called active. About 18% were inconclusive and are not listed. Rule as the data show it: active = normalized growth mostly below about 0.91 (no sharp cut-off); inconclusive = no clear call, values can overlap the other calls; inactive = mostly above about 0.92. Some of the results follow.

Test: chemical genetic growth profiling, strain panel (AID 1159580);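 also: tested at 20 µM; growth read once vehicle control cultures reached saturation at 30 °C; 1 = growth at the plate median or of vehicle wells; lower values mean less growth of the strain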
Details: growth OD

Measured: normalized growth

COc1cc2c(cc1OC)CC(=O)OC2
inactive: S. cerevisiae deletion strains, locus YAL013W, strain DEP1, active compounds read low 0.985 | S. cerevisiae deletion strains, locus YBR229C, strain ROT2, active compounds read low 0.984 | S. cerevisiae deletion strains, locus YCL061C, strain MRC1, active compounds read low 1 | S. cerevisiae deletion strains, locus YDL101C, strain DUN1, active compounds read low 0.984 | S. cerevisiae deletion strains, locus YDR150W, strain NUM1, active compounds read low 0.966 | S. cerevisiae deletion strains, locus YEL061C, strain CIN8, active compounds read low 1 | S. cerevisiae deletion strains, locus YGR078C, strain PAC10, active compounds read low 1.01 | S. cerevisiae deletion strains, locus YHR030C, strain SLT2, active compounds read low 1.06 | S. cerevisiae deletion strains, locus YHR087W, strain rtc3, active compounds read low 0.997 | S. cerevisiae deletion strains, locus YJR043C, strain POL32, active compounds read low 0.993 | S. cerevisiae deletion strains, locus YJR075W, strain HOC1, active compounds read low 0.995 | S. cerevisiae deletion strains, locus YKL190W, strain CNB1, active compounds read low 1 | S. cerevisiae deletion strains, locus YLR058C, strain SHM2 (second series), active compounds read low 0.994 | S. cerevisiae deletion strains, locus YLR085C, strain ARP6, active compounds read low 1.03 | S. cerevisiae deletion strains, locus YLR262C, strain YPT6, active compounds read low 1.16 | S. cerevisiae deletion strains, locus YML094W, strain GIM5, active compounds read low 0.999 | S. cerevisiae deletion strains, locus YMR219W, strain ESC1, active compounds read low 0.971 | S. cerevisiae deletion strains, locus YMR263W, strain SAP30, active compounds read low 0.994 | S. cerevisiae deletion strains, locus YNL128W, strain TEP1, active compounds read low 1 | S. cerevisiae deletion strains, locus YNL153C, strain GIM3, active compounds read low 1.03 | S. cerevisiae deletion strains, locus YNL298W, strain CLA4 (second series), active compounds read low 1.04 | S. cerevisiae deletion strains, locus YNL322C, strain KRE1, active compounds read low 0.979 | S. cerevisiae deletion strains, locus YNR030W, strain Alg12, active compounds read low 1.02 | S. cerevisiae deletion strains, locus YPL055C, strain LGE1, active compounds read low 0.935 | S. cerevisiae deletion strains, locus YPL241C, strain CIN2, active compounds read low 1 | S. cerevisiae deletion strains, locus YPR135W, strain CTF4, active compounds read low 1.04 | S. cerevisiae strains, strain wild type, active compounds read low 1.01
active: S. cerevisiae deletion strains, locus YLR039C, strain RIC1, active compounds read low 1.23 [resistant]
